Results with a measured potency or affinity are listed apart. Activity calls are given as the source filed them.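 How the source made its calls: active means a dose-response curve fit returns a half-maximal inhibitory concentration, extrapolated values included; inactive means the fit returns no such concentration.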
biological target: HMG-CoA reductase [Enterococcus faecalis] (UniProt Q9FD70); experiment: inhibitors of E. faecalis class II HMGR, confirmation, biochemical, Enterococcus faecalis (AID 1233); settings: purified E. faecalis HMGR, NADPH absorbance 340 nm kinetics; series mostly up to 100 µM

outcome, inactive:
Cc1ccccc1-c1oc(C)c(C)[n+]1[O-]
Cc1cc(C)cc(-n2c3nc4ccccc4nc3c3c(=O)n(Cc4ccco4)cnc32)c1
C/C(CC(=O)NC1CCCCC1)=N\NC(=O)COc1ccc(C)cc1Br
CC(=O)c1ccc(N2CCN(C(=O)Cc3n[nH]c(=O)c4ccccc34)CC2)cc1
CC(C)OC(=O)NC(C)(C)COC(=O)Nc1cccc(Cl)c1
CCOc1ccc(OCCCC(=O)Nc2nc3ccccc3[nH]2)cc1
O=C(CCCn1ncn2c(cc3occc32)c1=O)N1CCc2ccccc2C1
O=C(CN1CCN(c2ncc(C(F)(F)F)cc2Cl)CC1)NC(=O)NCc1ccccc1
CC(=O)C1=C(O)C(=O)N(C)C1c1ccccc1F (stereo not drawn)
COc1ccccc1C(=O)NCC(=O)NC1CCCc2ccccc21 (stereo not drawn)
Cc1cc(=O)[nH]c(SCC(=O)C23CC4CC(CC(C4)C2)C3)c1C#N
Cc1cccc(C(=O)Nc2cc(=O)n(C)c(=O)n2C)c1
CCOC(=O)C1=C(COc2ccc(F)cc2Cl)NC(=O)NC1c1cc(C)ccc1C (stereo not drawn)
CCOC(=O)c1cnn(-c2nc(-c3ccccc3)cs2)c1C(F)(F)F
OCc1ccccc1CNCc1ccccc1
CCOc1ccc(CN2CCN(Cc3cc4ccccc4[nH]3)CC2CCO)cc1 (stereo not drawn)
COc1cc(OC)cc(C(=O)NC(C(=O)O)C23CC4CC(CC(C4)C2)C3)c1 (stereo not drawn)
COc1ccc(CNC(=O)C2CCCN2S(=O)(=O)c2ccc(Cl)cc2)cc1 (stereo not drawn)

From PubChem BioAssay AID1233 (SRMLSC, 2008)
